Laboratory results as given in paper PMC7862700, “An all-to-all approach to the identification of sequence-specific readers for epigenetic DNA modifications on cytosine”.

How the values were obtained:
Assay in all cases: DAPPL (digital affinity profiling via proximity ligation, sequencing); 10 mM Tris-HCl pH 7.5, 50 mM NaCl, 1 mM DTT, 4% glycerol, room temperature, 30 min; GST-TFs on glutathione beads, 16-mer random dsDNA library, 0.1% formaldehyde crosslink after washing; high values mean tight binding
FEV = target: T1, FEV (Homo sapiens, UniProt Q99581 1-238); details: protein: recombinant; tags: N-terminal GST; dsDNA, one strand shown
T1 sequence: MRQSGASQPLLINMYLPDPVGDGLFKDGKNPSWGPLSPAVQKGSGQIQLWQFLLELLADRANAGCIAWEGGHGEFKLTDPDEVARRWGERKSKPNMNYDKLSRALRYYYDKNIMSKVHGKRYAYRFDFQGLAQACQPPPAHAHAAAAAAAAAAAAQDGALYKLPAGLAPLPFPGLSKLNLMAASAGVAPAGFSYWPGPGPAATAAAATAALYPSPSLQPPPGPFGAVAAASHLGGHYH
Method in brief: (§1)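 Binding signal is each hexamer's read frequency for a factor divided by its frequency in the tag-only sample. The factors were GST-fused human transcription factors from yeast, captured on glutathione beads, DNA-barcoded and pooled with that sample. Pools were incubated with 200 nmole of a random double-stranded 16-mer DNA library in Tris/NaCl/DTT/glycerol buffer at room temperature for 30 min, then washed, crosslinked with 0.1% formaldehyde, proximity-ligated with BsaI/T4 ligase (1 h, 37 °C), PCR-amplified and sequenced on an Illumina NextSeq500.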

ETV5 = ETV5 (Homo sapiens, UniProt P41161 1-510); details: protein: recombinant; tags: N-terminal GST; dsDNA, one strand shown
ETV5, sequence (P41161 whole entry): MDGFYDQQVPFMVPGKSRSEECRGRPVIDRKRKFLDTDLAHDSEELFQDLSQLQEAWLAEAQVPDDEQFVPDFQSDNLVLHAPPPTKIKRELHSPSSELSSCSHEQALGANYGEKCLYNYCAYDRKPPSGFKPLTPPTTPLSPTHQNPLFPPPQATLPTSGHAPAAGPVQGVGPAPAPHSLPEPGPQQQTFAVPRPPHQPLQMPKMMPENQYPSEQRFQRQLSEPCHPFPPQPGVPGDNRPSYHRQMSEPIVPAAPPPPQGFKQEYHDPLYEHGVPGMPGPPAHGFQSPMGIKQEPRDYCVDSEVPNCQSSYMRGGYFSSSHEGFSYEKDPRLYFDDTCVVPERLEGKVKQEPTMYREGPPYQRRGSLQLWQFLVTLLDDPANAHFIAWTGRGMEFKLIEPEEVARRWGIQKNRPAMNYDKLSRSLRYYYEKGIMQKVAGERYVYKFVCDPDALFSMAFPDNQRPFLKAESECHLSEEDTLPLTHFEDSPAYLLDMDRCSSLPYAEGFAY
Method in brief: as §1

HSF1 = HSF1 (Homo sapiens, UniProt Q00613 1-529); details: protein: recombinant; tags: N-terminal GST; chain copies: 3; dsDNA, one strand shown
HSF1, sequence (Q00613 whole entry): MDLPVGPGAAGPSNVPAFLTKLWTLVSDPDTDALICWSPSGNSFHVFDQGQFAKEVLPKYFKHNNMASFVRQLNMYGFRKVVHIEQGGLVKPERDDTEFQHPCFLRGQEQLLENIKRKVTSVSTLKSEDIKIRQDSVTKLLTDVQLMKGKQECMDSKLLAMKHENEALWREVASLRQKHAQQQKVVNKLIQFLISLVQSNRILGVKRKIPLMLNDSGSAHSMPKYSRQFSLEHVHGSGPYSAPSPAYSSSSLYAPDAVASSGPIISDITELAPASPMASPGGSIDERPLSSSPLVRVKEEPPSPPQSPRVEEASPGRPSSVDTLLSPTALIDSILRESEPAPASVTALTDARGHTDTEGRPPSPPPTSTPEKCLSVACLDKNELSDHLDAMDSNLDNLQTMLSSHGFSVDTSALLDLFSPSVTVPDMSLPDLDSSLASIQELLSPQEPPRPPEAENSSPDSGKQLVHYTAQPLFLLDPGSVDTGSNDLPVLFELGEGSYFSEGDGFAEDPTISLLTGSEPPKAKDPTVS
Method in brief: as §1

SPIC = target: T2, SPIC (Homo sapiens, UniProt Q8N5J4 1-248); details: protein: recombinant; tags: N-terminal GST; dsDNA, one strand shown
T2 sequence: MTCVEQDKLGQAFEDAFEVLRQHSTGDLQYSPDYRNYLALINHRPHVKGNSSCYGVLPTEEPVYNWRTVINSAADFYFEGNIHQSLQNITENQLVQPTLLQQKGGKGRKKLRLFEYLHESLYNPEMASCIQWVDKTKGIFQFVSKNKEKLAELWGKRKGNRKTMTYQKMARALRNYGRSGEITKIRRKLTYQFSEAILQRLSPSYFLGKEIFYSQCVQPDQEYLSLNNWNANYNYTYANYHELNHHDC
Method in brief: as §1

ELF4 = ELF4 (Homo sapiens, UniProt Q99607 1-663); details: protein: recombinant; tags: N-terminal GST; dsDNA, one strand shown
ELF4, sequence (Q99607 whole entry): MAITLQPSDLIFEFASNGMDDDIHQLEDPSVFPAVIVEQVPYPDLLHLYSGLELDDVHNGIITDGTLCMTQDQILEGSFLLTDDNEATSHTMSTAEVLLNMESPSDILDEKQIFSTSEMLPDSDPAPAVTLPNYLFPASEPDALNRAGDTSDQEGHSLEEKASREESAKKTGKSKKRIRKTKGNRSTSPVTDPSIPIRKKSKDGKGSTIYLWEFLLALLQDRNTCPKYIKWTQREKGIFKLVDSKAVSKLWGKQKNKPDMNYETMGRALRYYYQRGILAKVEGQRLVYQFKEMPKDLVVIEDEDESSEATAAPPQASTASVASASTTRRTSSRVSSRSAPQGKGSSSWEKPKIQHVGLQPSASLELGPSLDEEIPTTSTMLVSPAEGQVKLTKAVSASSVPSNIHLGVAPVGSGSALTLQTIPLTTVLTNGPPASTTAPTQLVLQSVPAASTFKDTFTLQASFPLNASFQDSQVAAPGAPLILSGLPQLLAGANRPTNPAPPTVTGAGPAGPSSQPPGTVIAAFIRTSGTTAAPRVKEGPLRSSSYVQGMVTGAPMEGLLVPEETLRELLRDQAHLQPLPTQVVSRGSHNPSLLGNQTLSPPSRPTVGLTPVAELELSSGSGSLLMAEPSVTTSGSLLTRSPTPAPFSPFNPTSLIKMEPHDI
Method in brief: as §1

ETV2 = target: T3, ETV2 (Homo sapiens, UniProt O00321 1-342); details: protein: recombinant; tags: N-terminal GST; dsDNA, one strand shown
T3 sequence: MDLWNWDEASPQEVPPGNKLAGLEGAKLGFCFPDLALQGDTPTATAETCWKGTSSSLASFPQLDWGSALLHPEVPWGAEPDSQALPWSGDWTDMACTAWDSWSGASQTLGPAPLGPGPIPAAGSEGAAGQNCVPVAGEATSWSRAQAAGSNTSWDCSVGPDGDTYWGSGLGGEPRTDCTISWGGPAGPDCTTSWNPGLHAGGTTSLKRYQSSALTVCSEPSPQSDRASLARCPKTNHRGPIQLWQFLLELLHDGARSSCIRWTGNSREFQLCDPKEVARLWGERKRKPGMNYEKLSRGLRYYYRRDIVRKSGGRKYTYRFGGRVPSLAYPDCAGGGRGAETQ
Method in brief: as §1

ELF3 = target: T4, ELF3 (Homo sapiens, UniProt P78545 1-371); details: protein: recombinant; tags: N-terminal GST; dsDNA, one strand shown
T4 sequence: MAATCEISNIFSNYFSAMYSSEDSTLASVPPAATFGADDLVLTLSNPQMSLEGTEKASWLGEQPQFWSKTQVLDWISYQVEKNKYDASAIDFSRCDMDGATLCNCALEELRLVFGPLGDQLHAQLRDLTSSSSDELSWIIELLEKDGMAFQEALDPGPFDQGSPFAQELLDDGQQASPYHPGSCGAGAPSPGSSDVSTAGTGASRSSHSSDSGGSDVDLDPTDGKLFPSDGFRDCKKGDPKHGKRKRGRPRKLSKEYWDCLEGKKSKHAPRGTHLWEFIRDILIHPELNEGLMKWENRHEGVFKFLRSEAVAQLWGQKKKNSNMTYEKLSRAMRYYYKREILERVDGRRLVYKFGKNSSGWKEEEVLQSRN
Method in brief: as §1

CRX = CRX (Homo sapiens, UniProt O43186 1-299); details: protein: recombinant; tags: N-terminal GST; dsDNA, one strand shown
CRX, sequence (O43186 whole entry): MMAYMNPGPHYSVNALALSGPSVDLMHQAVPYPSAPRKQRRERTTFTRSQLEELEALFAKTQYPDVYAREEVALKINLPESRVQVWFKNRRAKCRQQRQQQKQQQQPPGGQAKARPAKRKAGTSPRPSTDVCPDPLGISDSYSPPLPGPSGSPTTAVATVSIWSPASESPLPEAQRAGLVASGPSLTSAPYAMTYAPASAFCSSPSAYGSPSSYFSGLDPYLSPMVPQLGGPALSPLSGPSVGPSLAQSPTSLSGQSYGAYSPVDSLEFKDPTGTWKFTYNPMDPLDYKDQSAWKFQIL
Method in brief: as §1

ETV1 = ETV1 (Homo sapiens, UniProt P50549 1-477); details: protein: recombinant; tags: N-terminal GST; dsDNA, one strand shown
ETV1, sequence (P50549 whole entry): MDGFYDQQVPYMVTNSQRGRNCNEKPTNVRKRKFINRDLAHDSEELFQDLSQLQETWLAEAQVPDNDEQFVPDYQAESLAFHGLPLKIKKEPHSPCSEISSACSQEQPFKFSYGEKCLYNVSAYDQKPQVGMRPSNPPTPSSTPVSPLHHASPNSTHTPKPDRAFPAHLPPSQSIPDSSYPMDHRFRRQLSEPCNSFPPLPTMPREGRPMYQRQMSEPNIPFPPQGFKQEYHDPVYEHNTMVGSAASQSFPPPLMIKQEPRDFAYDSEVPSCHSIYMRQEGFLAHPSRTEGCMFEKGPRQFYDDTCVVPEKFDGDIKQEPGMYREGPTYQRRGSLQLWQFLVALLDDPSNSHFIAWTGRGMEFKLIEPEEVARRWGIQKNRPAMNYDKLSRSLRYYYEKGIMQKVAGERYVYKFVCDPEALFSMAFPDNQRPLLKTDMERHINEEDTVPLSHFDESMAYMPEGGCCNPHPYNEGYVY
Method in brief: as §1

ERF = target: T5, ERF (Homo sapiens, UniProt P50548 1-548); details: protein: recombinant; tags: N-terminal GST; dsDNA, one strand shown
T5 sequence: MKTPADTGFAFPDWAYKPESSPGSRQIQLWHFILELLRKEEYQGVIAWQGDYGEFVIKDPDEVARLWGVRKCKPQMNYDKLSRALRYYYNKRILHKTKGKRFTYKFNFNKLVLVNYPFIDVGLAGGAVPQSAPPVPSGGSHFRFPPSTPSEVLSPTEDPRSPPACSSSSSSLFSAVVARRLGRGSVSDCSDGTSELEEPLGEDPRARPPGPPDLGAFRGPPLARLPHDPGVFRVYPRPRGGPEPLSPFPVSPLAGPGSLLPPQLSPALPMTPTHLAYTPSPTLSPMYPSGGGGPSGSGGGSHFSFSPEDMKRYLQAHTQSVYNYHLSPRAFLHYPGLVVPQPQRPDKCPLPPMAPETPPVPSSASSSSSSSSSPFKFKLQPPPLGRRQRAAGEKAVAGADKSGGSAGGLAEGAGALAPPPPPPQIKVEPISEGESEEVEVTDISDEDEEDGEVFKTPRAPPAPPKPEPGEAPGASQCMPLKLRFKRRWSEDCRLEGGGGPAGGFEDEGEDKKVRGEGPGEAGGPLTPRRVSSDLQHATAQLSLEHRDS
Method in brief: as §1

ETS2 = target: T6, ETS2 (Homo sapiens, UniProt P15036 1-469); details: protein: recombinant; tags: N-terminal GST; dsDNA, one strand shown
T6 sequence: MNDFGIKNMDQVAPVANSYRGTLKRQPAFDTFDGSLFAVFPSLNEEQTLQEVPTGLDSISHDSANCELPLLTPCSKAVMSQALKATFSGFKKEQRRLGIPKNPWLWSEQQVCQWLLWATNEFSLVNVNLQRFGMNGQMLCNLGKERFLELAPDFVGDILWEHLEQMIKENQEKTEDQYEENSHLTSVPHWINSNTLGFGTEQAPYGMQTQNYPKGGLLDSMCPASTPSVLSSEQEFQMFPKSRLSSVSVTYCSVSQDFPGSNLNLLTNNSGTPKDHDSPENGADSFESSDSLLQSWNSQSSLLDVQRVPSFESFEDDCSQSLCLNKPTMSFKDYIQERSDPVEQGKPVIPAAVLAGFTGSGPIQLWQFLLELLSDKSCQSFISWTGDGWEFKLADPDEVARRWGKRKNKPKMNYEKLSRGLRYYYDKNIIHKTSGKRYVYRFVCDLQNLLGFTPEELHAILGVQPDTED
Method in brief: as §1

SPDEF = target: T7, SPDEF (Homo sapiens, UniProt O95238 1-335); details: protein: recombinant; tags: N-terminal GST; dsDNA, one strand shown
T7 sequence: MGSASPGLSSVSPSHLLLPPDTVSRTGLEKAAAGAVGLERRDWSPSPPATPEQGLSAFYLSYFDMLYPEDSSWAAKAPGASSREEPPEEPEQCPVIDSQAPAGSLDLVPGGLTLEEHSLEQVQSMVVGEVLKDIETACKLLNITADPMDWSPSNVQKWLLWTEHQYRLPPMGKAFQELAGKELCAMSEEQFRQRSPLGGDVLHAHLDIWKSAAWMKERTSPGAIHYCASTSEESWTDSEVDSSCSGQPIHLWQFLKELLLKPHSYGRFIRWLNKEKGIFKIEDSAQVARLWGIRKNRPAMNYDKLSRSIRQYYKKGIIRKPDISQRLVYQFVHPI
Method in brief: as §1

ETV7 = target: T8, ETV7 (Homo sapiens, UniProt Q9Y603 1-341); details: protein: recombinant; tags: N-terminal GST; dsDNA, one strand shown
T8 sequence: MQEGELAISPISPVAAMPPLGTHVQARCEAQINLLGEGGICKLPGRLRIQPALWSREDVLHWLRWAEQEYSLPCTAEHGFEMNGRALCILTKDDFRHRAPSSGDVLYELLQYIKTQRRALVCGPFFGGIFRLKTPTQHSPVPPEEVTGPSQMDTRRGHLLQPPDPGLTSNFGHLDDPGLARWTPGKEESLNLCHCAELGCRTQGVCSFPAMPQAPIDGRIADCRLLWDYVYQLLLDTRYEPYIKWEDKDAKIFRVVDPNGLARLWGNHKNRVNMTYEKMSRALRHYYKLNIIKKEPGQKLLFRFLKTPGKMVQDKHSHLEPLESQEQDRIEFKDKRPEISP
Method in brief: as §1

ETV3 = target: T9, ETV3 (Homo sapiens, UniProt P41162-2 1-143); details: protein: recombinant; tags: N-terminal GST; dsDNA, one strand shown
T9 sequence: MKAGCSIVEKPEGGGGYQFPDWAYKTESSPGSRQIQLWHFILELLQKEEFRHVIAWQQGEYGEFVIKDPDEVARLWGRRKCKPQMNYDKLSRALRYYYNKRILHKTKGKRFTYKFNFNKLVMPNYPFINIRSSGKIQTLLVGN
Method in brief: as §1

ETV6 = ETV6 (Homo sapiens, UniProt P41212 1-452); details: protein: recombinant; tags: N-terminal GST; dsDNA, one strand shown
ETV6, sequence (P41212 whole entry): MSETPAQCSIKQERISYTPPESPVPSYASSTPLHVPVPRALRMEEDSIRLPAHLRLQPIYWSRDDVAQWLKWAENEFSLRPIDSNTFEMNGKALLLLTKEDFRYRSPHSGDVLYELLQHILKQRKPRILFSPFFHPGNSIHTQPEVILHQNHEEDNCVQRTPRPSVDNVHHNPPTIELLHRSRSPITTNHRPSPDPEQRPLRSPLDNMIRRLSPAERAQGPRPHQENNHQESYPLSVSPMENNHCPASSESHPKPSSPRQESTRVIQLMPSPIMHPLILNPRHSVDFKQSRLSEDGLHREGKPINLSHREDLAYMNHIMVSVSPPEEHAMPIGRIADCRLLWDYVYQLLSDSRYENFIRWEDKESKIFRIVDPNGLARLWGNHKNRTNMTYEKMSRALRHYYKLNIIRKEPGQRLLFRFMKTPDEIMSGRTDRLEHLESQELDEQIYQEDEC
Method in brief: as §1

ELK4 = target: T10, ELK4 (Homo sapiens, UniProt P28324-2 1-405); details: protein: recombinant; tags: N-terminal GST; dsDNA, one strand shown
T10 sequence: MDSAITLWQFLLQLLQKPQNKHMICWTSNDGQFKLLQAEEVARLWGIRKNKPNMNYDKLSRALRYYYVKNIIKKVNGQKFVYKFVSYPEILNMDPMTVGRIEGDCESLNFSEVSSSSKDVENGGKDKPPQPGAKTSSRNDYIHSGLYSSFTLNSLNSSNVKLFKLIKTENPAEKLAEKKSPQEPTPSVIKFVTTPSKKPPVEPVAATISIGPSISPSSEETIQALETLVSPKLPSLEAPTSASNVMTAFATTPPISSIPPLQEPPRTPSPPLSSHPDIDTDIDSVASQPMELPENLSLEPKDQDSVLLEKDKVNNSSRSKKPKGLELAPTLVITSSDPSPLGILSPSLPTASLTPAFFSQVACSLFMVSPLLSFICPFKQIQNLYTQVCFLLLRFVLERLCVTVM
Method in brief: as §1

ETV3L = target: T11, ETV3L (Homo sapiens, UniProt Q6ZN32 1-361); details: protein: recombinant; tags: N-terminal GST; dsDNA, one strand shown
T11 sequence: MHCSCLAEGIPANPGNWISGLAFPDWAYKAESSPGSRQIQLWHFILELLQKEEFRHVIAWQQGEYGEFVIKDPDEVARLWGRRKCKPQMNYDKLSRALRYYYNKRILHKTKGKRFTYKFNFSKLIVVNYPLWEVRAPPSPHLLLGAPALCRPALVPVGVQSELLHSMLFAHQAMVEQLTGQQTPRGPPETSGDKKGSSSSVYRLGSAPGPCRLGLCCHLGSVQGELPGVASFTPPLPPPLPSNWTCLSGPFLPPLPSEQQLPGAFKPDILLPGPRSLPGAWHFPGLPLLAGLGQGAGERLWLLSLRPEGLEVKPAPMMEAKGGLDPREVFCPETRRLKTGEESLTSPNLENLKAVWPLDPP
Method in brief: as §1

## ACTTAG
FEV
  binding signal: 1.03 fold enrichment (6-mer frequency, TF over GST control)
ETV5
  binding signal: 1.16 fold enrichment (6-mer frequency, TF over GST control)
HSF1
  binding signal: 1.27 fold enrichment (6-mer frequency, TF over GST control)
SPIC
  binding signal: 1.1 fold enrichment (6-mer frequency, TF over GST control)
ELF4
  binding signal: 1.03 fold enrichment (6-mer frequency, TF over GST control)
ETV2
  binding signal: 1.12 fold enrichment (6-mer frequency, TF over GST control)
ELF3
  binding signal: 1.2 fold enrichment (6-mer frequency, TF over GST control)
CRX
  binding signal: 1.72 fold enrichment (6-mer frequency, TF over GST control)
ETV1
  binding signal: 1.04 fold enrichment (6-mer frequency, TF over GST control)
ERF
  binding signal: 1.17 fold enrichment (6-mer frequency, TF over GST control)
ETS2
  binding signal: 1.14 fold enrichment (6-mer frequency, TF over GST control)
SPDEF
  binding signal: 1.01 fold enrichment (6-mer frequency, TF over GST control)
ETV7
  binding signal: 1.03 fold enrichment (6-mer frequency, TF over GST control)
ETV3
  binding signal: 1.09 fold enrichment (6-mer frequency, TF over GST control)
ETV6
  binding signal: 1.14 fold enrichment (6-mer frequency, TF over GST control)

## TGGATT
ETV5
  binding signal: 1.06 fold enrichment (6-mer frequency, TF over GST control)
HSF1
  binding signal: 1.85 fold enrichment (6-mer frequency, TF over GST control)
SPIC
  binding signal: 1.07 fold enrichment (6-mer frequency, TF over GST control)
ELK4
  binding signal: 1.11 fold enrichment (6-mer frequency, TF over GST control)
CRX
  binding signal: 2.46 fold enrichment (6-mer frequency, TF over GST control)
ETV3L
  binding signal: 1.05 fold enrichment (6-mer frequency, TF over GST control)
ETS2
  binding signal: 1.03 fold enrichment (6-mer frequency, TF over GST control)
ETV7
  binding signal: 1.04 fold enrichment (6-mer frequency, TF over GST control)
ETV6
  binding signal: 1.02 fold enrichment (6-mer frequency, TF over GST control)
